An excerpt weighted towards active compounds, which were near 5.7% of everything screened.
GLP-1R agonist: qHTS of GLP-1 Receptor Agonists. 380,000 compounds, 0.007% hits. Glucagon-like peptide 1 receptor (Homo sapiens), P43220. HEK293 GLP-1R CRE-luciferase, luminescence, 4-6 h; cells express a hypersensitive GLP-1R form. AID 624172, 2012. Potency, µM (titrated, usually from 45.6 µM), hits mostly activators
GLP-1R inv ag: qHTS of GLP-1 Receptor Inverse Agonists (Inhibition Mode). Glucagon-like peptide 1 receptor (Homo sapiens), P43220. HEK293 GLP-1R CRE-luciferase, luminescence, 24 h; GLP-1R form is constitutively active. Potency, µM (doses to about 38.3 µM), most hits filed as inhibitors. 410,000 compounds, 1.6% hits. AID 624417, 2012; further: nearly all actives have a fitted effect of over 55% in size
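Constitutively active GLP-1R drives a cAMP-responsive luciferase in stably transfected HEK293 cells; test compounds are added after overnight (12 h) attachment and left 24 hr, and signal loss in luminescence marks inhibition.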
D3 ag: qHTS of D3 Dopamine Receptor Agonist: qHTS. D(3) dopamine receptor (Homo sapiens), P35462. D3R DiscoveRx beta-arrestin cells, luminescence, 90 min. max activation, %. 410,000 compounds, 0.58% hits. AID 652048, 2013; in the data active means max activation above about 30%
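Agonist-mode cell screen: cells plated at 1500/well and incubated overnight at 37 °C, then exposed to library compounds for 90 min at 37 °C. Detection reagent was added for 30–60 min at room temperature, and luminescence was read.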
GLP1R cytotox: qHTS of GLP-1 Receptor Inverse Agonists: Cytotox Screen | HEK293 cAMP-luciferase reporter cells, luminescence, 24 h | Potency, µM (titrated, usually from 38.3 µM), usual class: inhibitors | 410,000 compounds, 0.13% hits | AID 624418, 2012;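 further: loss of luciferase light is scored as toxicity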
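Luminescence readout: signal drop marks cytotoxicity. Plated cells grew 12 h at 37 °C, 5% CO2, received 23 nL compound for 24 h, then got luciferase reagent, read after 12 min at RT.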
D3 antag: qHTS of D3 Dopamine Receptor Antagonist: qHTS; D(3) dopamine receptor (Homo sapiens), P35462; D3R cells, DiscoveRx beta-arrestin luminescence, antagonist mode; hits give low values; max response, negative = inhibition, %; 360,000 compounds, 2.5% hits; in the data active means max response below about -50%; inconclusive means no clear call, values can overlap the other calls
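Cells plated overnight at 1500 cells/well, then exposed to library compounds with dopamine controls for 90 minutes at 37 degrees C. DiscoveRx reagent added for 30–60 minutes at room temperature; luminescence read, quantitative HTS format.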
ClpP mod: qHTS Assay for Activators of ClpP; ATP-dependent Clp protease proteolytic subunit (Bacillus subtilis (strain 168)), P80244; AID 651965, 2013; purified B. subtilis ClpP, FRET peptide cleavage, 20 min; Potency, µM (titrated, usually from 57.5 µM); 340,000 compounds, 1.9% hits; active means well fitted falling curve with a large enough effect; inconclusive means small, poorly fitted or top-dose-only effect; inactive means no such curve, though single readings can be large or run the other way; further: the source files actives as falling curves though it sought activators and does not explain the sign; nearly all actives have a fitted effect of over 65% in size
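FRET quenching reversal measured ClpP activation: 10 microg/mL B. subtilis ClpP at pH 8 with the FRET-FV decapeptide, read at 430 nm after 320 nm excitation. The 20-min minus 0-min signal was scaled between DMSO/no-enzyme wells and ADEP (5.8 microM final).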
Large screens that a line does not name were inactive. Unless noted, the call rests on the fitted dose curve; in most records, active means well fitted curve in the direction sought with a large enough effect; inconclusive means small, poorly fitted or top-dose-only effect, or another doubt; inactive means no such curve, though single readings can be large; an effect the other way counts as inactive or inconclusive.

CCOc1ccc(CNC(=O)c2oc3c(c2C)-c2nn(Cc4cccc(Cl)c4)cc2CC3)cc1	GLP-1R inv ag 11.2µM (no result: GLP-1R agonist, D3 antag)
COC1C=CO[C@@]2(C)Oc3c(C)c(O)c4c(O)c(c(C=NN5CCN(C)CC5)c(O)c4c3C2=O)NC(=O)/C(C)=C\C=CC(C)C(O)[C@@H](C)C(O)C(C)[C@H](OC(C)=O)C1C (some centres undefined)	none (no result: GLP-1R inv ag, D3 ag, GLP1R cytotox, D3 antag, ClpP mod)
CCOC(=O)CSc1nc(-c2ccc3c(c2)OCO3)ccc1C#N	ClpP mod 25.1µM
COc1ccc(CCNC(=O)c2cnn(-c3ccc(F)cc3)c2C2CCN(C(=O)OC(C)(C)C)CC2)c(OC)c1	GLP-1R inv ag inconclusive (no result: GLP-1R agonist, D3 antag)
Cc1cccnc1NC(=S)NC(=O)c1oc2ccccc2c1C	GLP-1R inv ag 4.5µM, GLP1R cytotox inconclusive (no result: ClpP mod)
CCC(C)(C)NC(=O)C1CCN(c2nc(C)cc(C)n2)CC1	ClpP mod 14µM
c1csc(-c2nc3c4ccccc4c4ccccc4c3[nH]2)c1	GLP-1R inv ag 5µM, ClpP mod 40µM
CCc1nc2c(cnn2-c2ccc(Cl)cc2)c(=O)n1-c1ccc(OC)c(Cl)c1	none (no result: GLP-1R agonist, D3 antag)
COc1ccccc1CNC(=O)c1ccccc1NS(C)(=O)=O	ClpP mod 28µM
CCCNC(=S)NCCN1CCCCC1	D3 antag -63
COc1ccc2c(CN(C)Cc3ccccc3)cc(=O)oc2c1	GLP-1R agonist inconclusive
O=C(Nc1ccc2c(c1)OCCO2)C(C1CC1)n1c(=O)c(-c2cc3ccccc3[nH]2)nc2ccccc21 (centres undefined)	GLP-1R inv ag 11µM (no result: GLP-1R agonist)
CCOC(=O)N1CCN(C(=O)c2ccc3nc4ccsc4c(=O)n3c2)CC1	none
Cc1cc(NC(=O)CCn2c(=O)c3cccn3c3cccnc32)ccc1Br	none (no result: GLP-1R agonist, D3 antag)
Clc1ccc(-c2nc(N3CCCCC3)nc3ccccc23)cc1	GLP-1R inv ag inconclusive
c1ccc(Oc2nc(Oc3ccccc3)nc(N3CCOCC3)n2)cc1	GLP-1R inv ag 7.9µM
Clc1ccc(CN2CCCCCC2)cc1	none
c1ccc(Cc2nc(-c3ccccn3)no2)cc1	none
c1ccc(N2CCN(Cc3cn4cccnc4n3)CC2)cc1	D3 antag -59
COc1ccc(OCc2cc(=O)[nH]c3ccccc23)cc1	ClpP mod 16µM
Cn1c(SCc2cccc(F)c2)nc2c([nH]c3ccccc32)c1=O	none (no result: GLP-1R agonist, D3 antag)
O=C(NCc1ccc2c(c1)OCO2)c1c[nH]c2ccc(S(=O)(=O)N3CCOCC3)cc2c1=O	ClpP mod inconclusive
Cc1cc(N2CCN(Cc3ccccc3)CC2)n2nc(C)c(-c3ccccc3)c2n1	D3 antag inconclusive, ClpP mod 32µM
CCN(c1ccccc1)S(=O)(=O)c1ccc2[nH]cc(C(=O)NCc3ccc(C)cc3)c(=O)c2c1	none (no result: D3 antag)
CCOC(=O)C1=C(CN2CCCCC2)NC(=O)NC1c1ccc(C)cc1 (centres undefined)	none (no result: D3 antag)
COc1ccccc1CNC(=O)C(NS(=O)(=O)c1ccc2c(c1)CCN2C(C)=O)C(C)C (centres undefined)	none (no result: GLP-1R agonist, D3 antag)
COc1ccc(OCc2cccc(C(=O)Nn3cc([N+](=O)[O-])cn3)c2)cc1	D3 antag -65
COc1ccc(OC)c(S(=O)(=O)N2CC=C(c3c(C)n(CC(=O)N4CCCC4)c4ccccc34)CC2)c1	none (no result: GLP-1R agonist, D3 antag)
CCC(C)[C@H]1CNC(=O)C(=O)N1CC1CCCCC1 (some centres undefined)	none (no result: GLP-1R agonist, GLP-1R inv ag, D3 ag, GLP1R cytotox, D3 antag)
CCOC(=O)N1CCN(C(=O)c2cccn3c(=O)c4sccc4nc23)CC1	ClpP mod 25µM
CCN(CC)C(=O)CSc1nc2nc(C)cc(C)c2c(=O)[nH]1	ClpP mod 25µM
CCCCCc1nn2cc(-c3ccccc3)nc2s1	D3 ag 37 (no result: GLP-1R agonist, D3 antag)
Cc1ccccc1-c1nc(CS(=O)(=O)CC(=O)NCCCc2ccccc2)c(C)o1	GLP-1R inv ag inconclusive (no result: D3 antag)
N/C(=N\OC(=O)c1cccc2ccccc12)c1ccccn1	GLP-1R inv ag inconclusive, GLP1R cytotox 4µM (no result: ClpP mod)
CC(=O)Nc1nonc1-c1nnc(SCC(=O)Nc2cc(C)cc(C)c2)n1C	none (no result: GLP-1R agonist, D3 antag)
COc1ccc(SCc2cc(=O)c3cc(Cl)ccc3[nH]2)cc1	none (no result: GLP-1R agonist, D3 antag)
Cc1cc(C)c(O)c(CN(C)Cc2cc(Cl)cc(Cl)c2O)c1	GLP-1R inv ag inconclusive, D3 ag 41, GLP1R cytotox inconclusive (no result: ClpP mod)
CN(C)CCOc1ccc(/C(=C(/CCCl)c2ccccc2)c2ccccc2)cc1	D3 antag -91.4
CC(CCc1ccccn1)C(=O)c1ccccc1 (centres undefined)	none
COc1ccc(C(=O)NCc2ccccc2OC)c(OC)c1	none
Cc1onc(-c2c(F)cccc2Cl)c1C(=O)Nc1nnc(-c2ccccc2)s1	ClpP mod 31.6µM
CC(=O)N1CCc2cc(S(=O)(=O)NC(Cc3ccccc3)C(=O)Nc3cc(C)cc(C)c3)ccc21 (centres undefined)	none (no result: GLP-1R agonist, D3 antag)
CCOc1cc2[nH]c(=O)n(CCCCC(=O)N3CCCCCC3)c(=O)c2cc1OCC	ClpP mod 13µM
COc1cccc(CNC(=O)c2cc(-c3ccc(Cl)cc3)n[nH]2)c1	none (no result: GLP-1R agonist, D3 antag)
O=C(Cn1cnc2onc(-c3ccc(F)cc3)c2c1=O)Nc1cccc(C(F)(F)F)c1	GLP-1R inv ag inconclusive (no result: D3 antag)
CCOc1ccc(CNC(=O)CCS(=O)(=O)c2cc3c4c(c2)CCN4C(=O)CC3)cc1OC	none (no result: GLP-1R agonist, D3 antag)
COc1ccc(C)cc1NC(=O)c1ccc(CN2CCc3ccccc3C2)cc1	GLP-1R inv ag inconclusive, D3 antag -69 (no result: ClpP mod)
CC(CCN1CCN(c2ccc(F)cc2)CC1)c1ccccc1 (centres undefined)	GLP-1R inv ag inconclusive, D3 antag -76
CCOC(=O)c1cc2c3ccccc3n(CC)c2nc1N	ClpP mod 15.8µM

Compound activity (PubChem)
